Compounds without any hit were thinned out: in the full panel of roughly 79,000, 15% have a hit. Values without a mark were called inactive. The source made the active and inactive calls. Cut-off read from the data, not from the text of the source: active = growth inhibition above about 70%; inactive = the rest.
Columns and labels:
[1] = NCI Yeast Anticancer Drug Screen. Data for the rad52 strain (AID 147);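 note: 0% = growth of vehicle-treated control cultures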; settings: S. cerevisiae rad52 mutant growth inhibition, hits give high values
Method in brief: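 DNA repair-defective yeast; compound exposure; growth scored against vehicle controls.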

[2] = NCI Yeast Anticancer Drug Screen. Data for the wt1 strain (AID 149);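 note: 0% = growth of vehicle-treated wt1 cultures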; settings: S. cerevisiae wt1 strain (SPY 50644) growth inhibition, hits give high values
Method in brief: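 Using yeast strain wt1, compound-induced growth inhibition was determined against vehicle-treated cultures.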

[3] = NCI Yeast Anticancer Drug Screen. Data for the rad50EPP+ strain (AID 151);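 note: 0% = growth of vehicle-treated control cultures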; settings: S. cerevisiae rad50 mutant strain, hits give high values
Method in brief: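 rad50EPP+ yeast treated with test compounds. Readout: growth vs vehicle control.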

[4] = NCI Yeast Anticancer Drug Screen. Data for the mgt1 strain (AID 153); settings: S. cerevisiae mgt1 mutant growth inhibition, hits give high values
Method in brief: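 Growth inhibition relative to vehicle controls was scored for the mgt1 yeast strain after compound exposure.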

[5] = NCI Yeast Anticancer Drug Screen. Data for the rad50 strain (AID 155);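 note: 0% = growth of vehicle-only cultures of the same strain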; settings: S. cerevisiae rad50 strain growth inhibition, hits give high values
Method in brief: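 Relative growth inhibition (compound vs vehicle) was measured in yeast with a defined repair-gene alteration.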

[6] = NCI Yeast Anticancer Drug Screen. Data for the mec2-1 strain (AID 157); settings: S. cerevisiae mec2-1 strain, hits give high values
Method in brief: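 Growth inhibition is read against vehicle-treated controls after compound exposure of the mec2-1 yeast strain, which is defective in DNA damage repair or cell cycle control.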

[7] = NCI Yeast Anticancer Drug Screen. Data for the rad14 strain (AID 159);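 note: 0% = growth of vehicle-treated control cultures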; settings: S. cerevisiae rad14 strain growth inhibition, hits give high values
Method in brief: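 Screen for anticancer potential: a yeast strain altered in DNA damage repair is grown with compound, and reduced growth is quantified against vehicle controls.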

[8] = NCI Yeast Anticancer Drug Screen. Data for the sgs1 mgt1 strain (AID 161);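 note: 0% = growth of cultures given vehicle only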; settings: S. cerevisiae sgs1 mgt1 strain, hits give high values
Method in brief: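 Compounds are added to genetically altered yeast, and growth is compared with cultures given vehicle alone to give percent inhibition.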

[9] = NCI Yeast Anticancer Drug Screen. Data for the CLN2oe strain (AID 163);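 note: 0% = growth of vehicle-only control cultures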; settings: S. cerevisiae CLN2oe strain, hits give high values
Method in brief: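 Compound-treated yeast; growth vs vehicle ctrl = % inhibition. Genetically altered strain (cell-cycle control).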

[10] = NCI Yeast Anticancer Drug Screen. Data for the cln2 rad14 strain (AID 165);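 note: 0% = growth equal to vehicle treated cultures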; settings: S. cerevisiae cln2 rad14 strain, hits give high values
Method in brief: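 Growth inhibition, relative to vehicle-treated controls, is the read-out. The test organism is a yeast strain with defined genetic alterations, cln2 rad14.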

[11] = NCI Yeast Anticancer Drug Screen. Data for the bub3 strain (AID 167); settings: S. cerevisiae bub3 mutant strain, hits give high values
Method in brief: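 Screening used yeast with an engineered genetic alteration affecting cell cycle control. Compound-exposed cultures were compared with vehicle cultures, and reduced growth was taken as inhibition.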

[12] = NCI Yeast Anticancer Drug Screen. Data for the wt2 strain (AID 169);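 note: 0% = growth of vehicle-treated yeast cultures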; settings: S. cerevisiae wt2 strain growth inhibition, hits give high values
Method in brief: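 Compound exposure of yeast; growth compared with vehicle controls; inhibition reported.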

[13] = NCI Yeast Anticancer Drug Screen. Data for the mlh1 strain (AID 171);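 note: 0% = growth of vehicle-treated control cultures of the same strain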; settings: S. cerevisiae mlh1 strain growth inhibition, hits give high values
Method in brief: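 Compounds are applied to a genetically altered yeast strain, and its growth is compared with that of vehicle-treated cultures to give percent inhibition.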

[14] = NCI Yeast Anticancer Drug Screen. Data for the mlh1 rad18 strain (AID 175); settings: S. cerevisiae mlh1 rad18 strain growth inhibition, hits give high values
Method in brief: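 Cells of a genetically altered yeast strain, deficient in DNA damage repair, were treated with compound. Their growth was then compared with that of vehicle-treated cultures to give inhibition.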

[15] = NCI Yeast Anticancer Drug Screen. Data for the rad18 strain (AID 177); settings: S. cerevisiae rad18 mutant growth inhibition, hits give high values
Method in brief: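 Compounds are applied to a repair-deficient yeast strain, and growth is compared with that of vehicle-treated cultures to give percent inhibition.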

[16] = at 5.0 µM (retest, dose inferred, filed as 0.5)
[17] = at 50.0 µM (retest, dose inferred, filed as 5.0)

`CN1C(=O)c2ccc3ccccc3c2C1=O` gave a growth inhibition ([1]; at 1.2 µM) of 7%, a growth inhibition ([1]; at 3.7 µM) of 11% and a growth inhibition ([1]; at 11.0 µM) of 35%. For the same molecule, the growth inhibition ([1]; at 33.0 µM) was 53%, the growth inhibition ([1]; at 100.0 µM) was 68% and the growth inhibition ([2]; at 1.2 µM) was 2%. It also gave a growth inhibition ([2]; at 3.7 µM) of 3%, a growth inhibition ([2]; at 11.0 µM) of 17% and a growth inhibition ([2]; at 33.0 µM) of 25%. The growth inhibition ([2]; at 100.0 µM) was 25%, the growth inhibition ([3]; at 1.2 µM) was 8% and the growth inhibition ([3]; at 3.7 µM) was 12%. The growth inhibition ([3]; at 11.0 µM) was 42%, the growth inhibition ([3]; at 33.0 µM) was 58% and the growth inhibition ([3]; at 100.0 µM) was 52%. For the same molecule, the growth inhibition ([4]; at 1.2 µM) was 1%, the growth inhibition ([4]; at 3.7 µM) was 1% and the growth inhibition ([4]; at 11.0 µM) was 20%. For the same molecule, the growth inhibition ([4]; at 33.0 µM) was 18%, the growth inhibition ([4]; at 100.0 µM) was 25% and the growth inhibition ([5]; at 1.2 µM) was 12%. It also gave a growth inhibition ([5]; at 3.7 µM) of 32%, a growth inhibition [5, 16] of 4% and a growth inhibition ([5]; at 11.0 µM) of 61%. For the same molecule, the growth inhibition ([5]; at 33.0 µM) was 63%, the growth inhibition [5, 17] was 62% and the growth inhibition ([5]; at 50.0 µM) was 84.5% (active). The growth inhibition ([5]; at 100.0 µM) was 70% (active), the growth inhibition ([6]; at 1.2 µM) was -5% and the growth inhibition ([6]; at 3.7 µM) was 0%. It also gave a growth inhibition [6, 16] of 0%, a growth inhibition ([6]; at 11.0 µM) of 0% and a growth inhibition ([6]; at 33.0 µM) of 17%. For the same molecule, the growth inhibition [6, 17] was 29%, the growth inhibition ([6]; at 50.0 µM) was 41.9% and the growth inhibition ([6]; at 100.0 µM) was 26%. For the same molecule, the growth inhibition ([7]; at 1.2 µM) was 3%, the growth inhibition ([7]; at 3.7 µM) was 8% and the growth inhibition ([7]; at 11.0 µM) was 20%. It also gave a growth inhibition ([7]; at 33.0 µM) of 32%, a growth inhibition ([7]; at 100.0 µM) of 43% and a growth inhibition [8, 16] of 27%. It also gave a growth inhibition [8, 17] of 54%, a growth inhibition ([8]; at 50.0 µM) of 43% and a growth inhibition ([9]; at 1.2 µM) of 3%. For the same molecule, the growth inhibition ([9]; at 3.7 µM) was 6%, the growth inhibition ([9]; at 11.0 µM) was 18% and the growth inhibition ([9]; at 33.0 µM) was 21%. For the same molecule, the growth inhibition ([9]; at 100.0 µM) was 27%, the growth inhibition [10, 16] was -39% and the growth inhibition [10, 17] was 6%. It also gave a growth inhibition ([10]; at 50.0 µM) of 33.4%, a growth inhibition ([11]; at 1.2 µM) of 6% and a growth inhibition ([11]; at 3.7 µM) of 8%. It also gave a growth inhibition [11, 16] of 4%, a growth inhibition ([11]; at 11.0 µM) of 37% and a growth inhibition ([11]; at 33.0 µM) of 35%. The growth inhibition [11, 17] was 37%, the growth inhibition ([11]; at 50.0 µM) was 48.8% and the growth inhibition ([11]; at 100.0 µM) was 32%. The growth inhibition ([12]; at 1.2 µM) was 2%, the growth inhibition ([12]; at 3.7 µM) was 3% and the growth inhibition ([12]; at 11.0 µM) was 12%. For the same molecule, the growth inhibition ([12]; at 33.0 µM) was 24%, the growth inhibition ([12]; at 100.0 µM) was 39% and the growth inhibition ([13]; at 1.2 µM) was 2%. For the same molecule, the growth inhibition ([13]; at 3.7 µM) was 3%, the growth inhibition ([13]; at 11.0 µM) was 22% and the growth inhibition ([13]; at 33.0 µM) was 29%. For the same molecule, the growth inhibition ([13]; at 100.0 µM) was 27%, the growth inhibition [14, 16] was -25% and the growth inhibition [14, 17] was 40%. It also gave a growth inhibition ([14]; at 50.0 µM) of 23.3%, a growth inhibition ([15]; at 1.2 µM) of 6% and a growth inhibition ([15]; at 3.7 µM) of 15%. It also gave a growth inhibition ([15]; at 11.0 µM) of 45%, a growth inhibition ([15]; at 33.0 µM) of 39% and a growth inhibition ([15]; at 100.0 µM) of 35%.

Source: PubChem BioAssay (NCI)
